According to PubChem BioAssay AID1159580 (chemical genetic matrix, 2015):
“And” between values parts separate entries of the source, which are not always exact repeats. Identical values can stand only once. The campaign covered roughly 5,500 compounds. About 2,000 (36%) were called active. Another 18% or so got no clear call; they are omitted. No stated cut-off is given here; in the data, active means normalized growth mostly below about 0.91 (no sharp cut-off); inconclusive means no clear call, values can overlap the other calls; inactive means mostly above about 0.92. Some of the results follow.

Test: chemical genetic growth profiling, strain panel (AID 1159580);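 further: tested at 20 µM; growth read once vehicle control cultures reached saturation at 30 °C; 1 = growth at the plate median or of vehicle wells; lower values mean less growth of the strain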
Settings: growth OD

Measured: normalized growth

NCC(CC(=O)O)c1ccc(Cl)cc1 (stereo not drawn)
inactive: S. cerevisiae deletion strains, locus YJR075W, strain HOC1, hits give low values 0.991 | S. cerevisiae deletion strains, locus YKL009W, strain mrt4, hits give low values 0.968 | S. cerevisiae deletion strains, locus YKL068W, hits give low values 1.01 | S. cerevisiae deletion strains, locus YKL085W, strain MDH1 (second series), hits give low values 0.991 | S. cerevisiae deletion strains, locus YKL085W, strain MDH1, hits give low values 0.991 | S. cerevisiae deletion strains, locus YKL160W, strain elf1, hits give low values 1.01 | S. cerevisiae deletion strains, locus YKR001C, strain vps1, hits give low values 0.974 | S. cerevisiae deletion strains, locus YKR026C, strain gcn3, hits give low values 0.995 | S. cerevisiae deletion strains, locus YKR091W, strain srl3, hits give low values 1 | S. cerevisiae deletion strains, locus YLL001W, strain dnm1, hits give low values 1.03 | S. cerevisiae deletion strains, locus YLL026W, hits give low values 1.01 | S. cerevisiae deletion strains, locus YLL041C, strain sdh2, hits give low values 0.993 | S. cerevisiae deletion strains, locus YLR027C, strain aat2, hits give low values 1.01 | S. cerevisiae deletion strains, locus YLR039C, strain RIC1, hits give low values 1.07 | S. cerevisiae deletion strains, locus YLR058C, strain SHM2, hits give low values 1.02 | S. cerevisiae deletion strains, locus YLR102C, strain apc9, hits give low values 0.985 | S. cerevisiae deletion strains, locus YLR113W, strain HOG1, hits give low values 1.05 | S. cerevisiae deletion strains, locus YLR221C, strain rsa3, hits give low values 0.976 | S. cerevisiae deletion strains, locus YLR258W, strain gsy2, hits give low values 0.984 | S. cerevisiae deletion strains, locus YLR262C, strain YPT6 (second series), hits give low values 0.995 | S. cerevisiae deletion strains, locus YLR262C, strain YPT6, hits give low values 1.08 | S. cerevisiae deletion strains, locus YLR268W, strain sec22, hits give low values 1.02 | S. cerevisiae deletion strains, locus YLR320W, strain mms22, hits give low values 0.968 | S. cerevisiae deletion strains, locus YLR330W, strain CHS5, hits give low values 1.02 | S. cerevisiae deletion strains, locus YLR342W, strain FKS1 (second series), hits give low values 1.03 | S. cerevisiae deletion strains, locus YLR342W, strain FKS1, hits give low values 1.03 | S. cerevisiae deletion strains, locus YLR357W, strain rsc2, hits give low values 1 | S. cerevisiae deletion strains, locus YLR370C, strain arc18, hits give low values 0.997 | S. cerevisiae deletion strains, locus YLR371W, strain rom2, hits give low values 0.985 | S. cerevisiae deletion strains, locus YLR384C, strain iki3, hits give low values 1.01 | S. cerevisiae deletion strains, locus YLR418C, strain cdc73, hits give low values 0.979 | S. cerevisiae deletion strains, locus YML016C, strain PPZ1, hits give low values 1.02 | S. cerevisiae deletion strains, locus YML032C, strain rad52, hits give low values 0.987 | S. cerevisiae deletion strains, locus YML120C, strain ndi1, hits give low values 0.999 | S. cerevisiae deletion strains, locus YML124C, strain tub3, hits give low values 0.983 | S. cerevisiae deletion strains, locus YMR058W, strain fet3, hits give low values 1.02 | S. cerevisiae deletion strains, locus YMR078C, strain ctf18, hits give low values 0.99 | S. cerevisiae deletion strains, locus YMR125W, strain sto1, hits give low values 0.97 | S. cerevisiae deletion strains, locus YMR129W, hits give low values 0.999 | S. cerevisiae deletion strains, locus YMR205C, strain PFK2, hits give low values 1.01 | S. cerevisiae deletion strains, locus YMR223W, strain ubp8, hits give low values 1 | S. cerevisiae deletion strains, locus YMR231W, strain pep5, hits give low values 1.01 | S. cerevisiae deletion strains, locus YMR263W, strain SAP30, hits give low values 1.01 | S. cerevisiae deletion strains, locus YMR307W, strain GAS1, hits give low values 1.1 | S. cerevisiae deletion strains, locus YNL067W, strain RPL9B, hits give low values 1 | S. cerevisiae deletion strains, locus YNL071W, strain lat1, hits give low values 0.991 | S. cerevisiae deletion strains, locus YNL128W, strain TEP1, hits give low values 1.01 | S. cerevisiae deletion strains, locus YNL153C, strain GIM3, hits give low values 1.01 | S. cerevisiae deletion strains, locus YNL175C, strain NOP13, hits give low values 0.977 | S. cerevisiae deletion strains, locus YNL183C, strain NPR1, hits give low values 0.993 | S. cerevisiae deletion strains, locus YNL197C, strain WHI3, hits give low values 1.04 | S. cerevisiae deletion strains, locus YNL209W, strain ssb2, hits give low values 0.997 | S. cerevisiae deletion strains, locus YNL224C, strain SQS1, hits give low values 0.993 | S. cerevisiae deletion strains, locus YNL233W, strain BNI4, hits give low values 1.01 | S. cerevisiae deletion strains, locus YNL248C, strain rpa49, hits give low values 0.961 | S. cerevisiae deletion strains, locus YNL250W, strain rad50, hits give low values 0.986 | S. cerevisiae deletion strains, locus YNL271C, strain bni1, hits give low values 0.987 | S. cerevisiae deletion strains, locus YNL298W, strain CLA4, hits give low values 0.984 | S. cerevisiae deletion strains, locus YNL307C, strain MCK1, hits give low values 0.977 | S. cerevisiae deletion strains, locus YNL322C, strain KRE1 (second series), hits give low values 0.985 | S. cerevisiae deletion strains, locus YNR049C, strain mso1, hits give low values 1.01 | S. cerevisiae deletion strains, locus YNR052C, strain pop2, hits give low values 0.979 | S. cerevisiae deletion strains, locus YOL012C, strain htz1 1.49 | S. cerevisiae deletion strains, locus YOL147C, strain pex11, hits give low values 0.984 | S. cerevisiae deletion strains, locus YOR001W, strain rrp6, hits give low values 0.99 | S. cerevisiae deletion strains, locus YOR061W, strain CKA2, hits give low values 1.02 | S. cerevisiae deletion strains, locus YOR069W, strain VPS5, hits give low values 1.01 | S. cerevisiae deletion strains, locus YOR070C, strain gyp1, hits give low values 0.98 | S. cerevisiae deletion strains, locus YOR080W, strain dia2, hits give low values 0.997 | S. cerevisiae deletion strains, locus YOR083W, strain WHI5 (second series), hits give low values 1.04 | S. cerevisiae deletion strains, locus YOR083W, strain WHI5, hits give low values 0.988 | S. cerevisiae deletion strains, locus YOR106W, strain vam3, hits give low values 1.02 | S. cerevisiae deletion strains, locus YOR136W, strain idh2, hits give low values 0.974 | S. cerevisiae deletion strains, locus YOR144C, strain elg1, hits give low values 0.992 | S. cerevisiae deletion strains, locus YOR184W, strain ser1, hits give low values 0.984 | S. cerevisiae deletion strains, locus YOR231W, strain MKK1, hits give low values 1.08 | S. cerevisiae deletion strains, locus YOR265W, strain rbl2, hits give low values 1 | S. cerevisiae deletion strains, locus YOR270C, strain vph1, hits give low values 0.976 | S. cerevisiae deletion strains, locus YOR290C, strain snf2, hits give low values 0.957 | S. cerevisiae deletion strains, locus YOR316C, strain cot1, hits give low values 0.986 | S. cerevisiae deletion strains, locus YPL051W, strain arl3, hits give low values 0.999 | S. cerevisiae deletion strains, locus YPL055C, strain LGE1, hits give low values 1.02 | S. cerevisiae deletion strains, locus YPL078C, strain atp4, hits give low values 1.02 | S. cerevisiae deletion strains, locus YPL106C, strain sse1, hits give low values 0.968 | S. cerevisiae deletion strains, locus YPL240C, strain hsp82, hits give low values 0.992 | S. cerevisiae deletion strains, locus YPL241C, strain CIN2, hits give low values 1.01 and 0.983 | S. cerevisiae deletion strains, locus YPL256C, strain CLN2, hits give low values 1.08 | S. cerevisiae deletion strains, locus YPR119W, strain clb2, hits give low values 0.993 | S. cerevisiae deletion strains, locus YPR141C, strain kar3, hits give low values 0.996 | S. cerevisiae deletion strains, locus YPR163C, strain tif3, hits give low values 0.99 | S. cerevisiae deletion strains, locus YPR167C, strain met16, hits give low values 0.991 | S. cerevisiae deletion strains, strain wtn01, hits give low values 0.992 | S. cerevisiae strains, strain wild type, hits give low values 1.03
